SMILES strings stand for the structures. Among all 69,000 compounds or so, about 8,600 (12%) showed an effect of 50% or more. Shown is part of a subset that was picked to be rich in strong results.

The experiment deals with Plasmodium berghei. Briefly: Screen against P. berghei liver stage (PbLuc), transformed with Luciferase, at 10uM. It counts as functional, HepG2. Particulars: tested at 10 uM.
For the compound `CCc1nccn1C1CCCN(C(=O)c2ccnc(N(C)C)c2)C1` (configuration not stated), the INHIBITION was determined as 65.85%.

Turning to `CC(C)CCn1cc(C(C(=O)O)N2CCC(N3CCSCC3)CC2)cn1` (configuration not stated), the INHIBITION was 3.06%.

Take `CCn1c2c(ccc1=O)CC(NCc1cnn(C)c1)CC2` (configuration not stated): the INHIBITION was found to be 12.2%. `CN(CCCc1nccn1C)c1nccc(-c2cc(C(=O)O)ccn2)n1`: the INHIBITION is 14%. The value for `NCCc1cccc(CN2CCN(c3ccccc3)C(=O)C2)c1` was 26.8%; that for `CN(C)C(=O)c1cc2ncc(C(=O)NC3CC3)cc2n1C` was 2.59%; that for `O=S1(=O)NC(c2ccnc(N3CCCCC3)n2)=Nc2ccccc21` was 25.8%. The value for `CCN(CC1CCOC1)C(=O)c1ccc(-c2ccsc2)nc1C` (configuration not stated) was 19.7%; that for `CCCn1c(=O)n(CCC(=O)N(C)Cc2ccc(C)o2)c2ccccc21` was 83.2%; that for `O=C(c1cn(-c2ccccc2)nn1)N1CCCC(n2cccn2)C1` (configuration not stated) was -67.3%. With `O=C(NCCC1=CCCCC1)Nc1cc(C(F)(F)F)c[nH]c1=O` the figure was 7.27%. Take `CCOC(=O)N1CCN(c2nc(CCN)nc3sc(C)c(C)c23)CC1`: the INHIBITION is reported as 90.7%. With `CS(=O)(=O)NC[C@H]1OC[C@@H]2CCN(CCc3ccccc3)C[C@@H]21`, the INHIBITION is reported as 43.4%. With `CCNC(=O)N(C)C(c1cccnc1)C(C)C` (configuration not stated) the figure was 63.5%; with `Cc1cc(C(=O)NCc2c(C)nn(C)c2C)nc(N2CCOCC2)n1`, 12.9%. With `CCn1cc(CN2C[C@@H]3CC[C@H]2CN(C(=O)c2cnccn2)C3)cn1` the figure was 21.5%; with `Cc1nc(CCCNC(=O)c2cc(F)ccc2O)n[nH]1`, 46.6%.

Regarding `Cc1cc(CNC(=O)NC(C)c2ccc(N3CCOCC3)cc2)no1` (configuration not stated), the INHIBITION came to 35.1%. Take `Clc1ccc(C(CNCc2cccnc2)n2cccn2)cc1` (configuration not stated): the INHIBITION stood at -4.56%. For `CC(=O)N1CCN(CCCSCc2ccccc2)CC1`, the INHIBITION is reported as -23.5%. With `CCNc1cc2c(nn1)CCN(C(=O)c1ccc(-n3cnnc3)cc1)C2` the figure was 19.6475%; with `O=C(c1ccncc1)N1C[C@H]2CC[C@@H](C1)N(C(=O)C1CCCC1)C2`, -3.48%; with `O=C(c1cscn1)N1CCC(Cc2cnc3[nH]ccc3c2)C1` (configuration not stated), -14.1%. Consider `CO[C@@H]1CC[C@H]2[C@H]1OCCN2CCOCc1ccccc1`, for which the INHIBITION turned out to be 4.98%.

As for `CCN1CCC(NC(=O)NCC(O)c2ccc(Cl)c(F)c2)CC1` (configuration not stated), the INHIBITION is given as 43.1%. The value for `CN(CCCOc1ccccc1)Cc1nccn1C` was 20.5%. The value for `O=C(c1cscn1)N1CCC2(CCN(Cc3nccs3)CC2)CC1` was 35.7%; that for `CN(C(=O)Cc1ccc(F)cc1)C1CCN(c2ccccn2)CC1` was -1.14%; that for `Cc1cc(C[C@@H]2CCC[C@H]2NCc2c[nH]nc2-c2ccccc2)on1` was 5.56%. With `COc1cc(C(=O)Nc2nc(C)no2)ccc1C` the figure was 63.6%; with `Cc1cnn(CC2CN(c3ncnc4ccsc34)CCO2)c1` (configuration not stated), 83.7%. Turning to `CN(Cc1cccc(C#N)c1)Cc1nc2c(cnn2C)c(=O)[nH]1`, the INHIBITION is reported as 44.3%.

Turning to `O=C(CO)N1CCc2onc(Cn3cccn3)c2C1`, the INHIBITION was found to be 51.2%. With `CCN1CCn2cc(CNC(=O)c3cnn(C)c3)nc2C1` the figure was -18.4%. With `CCN1C(=O)C[C@@H]2[C@@H]1CCN2S(=O)(=O)Cc1ccc(C)cc1` the figure was -17.1%; with `C[S+]([O-])CCNC(=O)N1CCSC(C)(C)C1` (configuration not stated), 25.4%; with `CC(=O)NC(C)C1=CCCN(Cc2ccc(C(=O)O)cc2)C1` (configuration not stated), 37.2%. With `CS(=O)(=O)NCc1cc(-c2cc(F)cc(F)c2)nc(N2CCOCC2)n1` the figure was -4.82%; with `Cc1nc(CCNC(=O)NC2CCCc3c2cnn3CCO)cs1` (configuration not stated), 26.9%. As to `CC(c1nc(C2CC2)no1)N1CCN(CCc2ccncc2)CC1` (configuration not stated), the INHIBITION is -45.9%.

On to `COc1cc([C@@H]2N[C@H](c3nccs3)Cc3ccsc32)cc(OC)c1OC`, for which the INHIBITION is 47.2%. The value for `CCN1CCCc2cc(-c3cncn3C(C)CN3CCOCC3)ccc21` (configuration not stated) was 27.6%; that for `COc1cccc(OCCc2cncc(C(N)=O)c2)c1` was 15.9%. With `CN(Cc1cc(C2CC2)[nH]n1)C(=O)c1ccccc1C1CCNC1` (configuration not stated) the figure was 51.3%. With `CC(C)(O)CN1CCN(C(=O)c2sccc2C#N)CC1` the figure was 54.4%.

For `COc1ccc(-c2cc3nn(CC(N)=O)c(=O)n3c(C)n2)cc1`, the INHIBITION is reported as 14.3%. The value for `COCC(O)CN(C)C(=O)NCc1ccc(-c2ccn[nH]2)cc1` (configuration not stated) was 51.7%; that for `CC(C)=CCN1CC2(CCN(C(=O)CCn3ccnc3C)CC2)CC1=O` was 27.7%.

For the compound `Cc1ccc2c(c1)CN(C(=O)c1cccs1)C(CN(C)C)CO2` (configuration not stated), the INHIBITION is recorded as -10.5%.

Take `CCC(C)NC(=O)Cn1c(Nc2cc(C)cc(C)c2)nc(C)cc1=O` (configuration not stated): the INHIBITION was determined as 55.4%. Take `O=C(c1ccc2nccn2c1)N1CCCC1c1noc(C2CC2)n1` (configuration not stated): the INHIBITION amounted to 52.3%. With `Cn1cc(CN2CCCC3(CCN(C(=O)c4ccccn4)C3)C2)cn1` (configuration not stated) the figure was 11.3%; with `CN1CCN(C[C@@H]2CN(Cc3c(Cl)cncc3Cl)C[C@@H]2CO)CC1`, -56.2%. With `Cc1ccc(CN2CC(C(=O)N3CCCC3)C3(CCOCC3)C2)s1` (configuration not stated) the figure was -11.1%; with `CCn1ccc(NC(=O)CCn2nc(C)c3ccccc32)n1`, -21.3%; with `COCCN(Cc1ccccc1)C(=O)c1cnn(C)c1C`, 81.5%. On to `Cc1cc(C)cc(-n2ncc3c2CCCC3N)c1` (configuration not stated), for which the INHIBITION is given as 37.9%. The value for `CCN1CCN(C(C)CNC(=O)Nc2nnc(C(C)C)s2)CC1` (configuration not stated) was -11.6%; that for `CCc1cc(C(=O)N[C@@H]2CC[C@@H](N3CCOCC3)[C@@H]2O)no1` was 10.9%; that for `O=C(NCc1ccnc(OCC(F)(F)F)c1)NCC1COCCO1` (configuration not stated) was 4.12%. The value for `CCOc1ccnc(N2CCN(C(=O)c3cccnc3)CC2)n1` was 15.5%. The value for `OC1CCN(c2ccnc(NCCc3ccccc3Cl)n2)C1` (configuration not stated) was 93.6%; that for `FC(F)(F)Oc1ccc(-c2noc([C@@H]3Cc4nc[nH]c4CN3)n2)cc1` was 64.8%.

As to `O=C(c1cncc(NCC2COc3ccccc3C2)n1)N1CCOCC1` (configuration not stated), the INHIBITION stood at 3.13%. With `CN1CCN(c2ccc3ccc(C(=O)N4CCCCO4)cn23)CC1` the figure was -12.4%; with `Clc1cc(N2CCN3CCCCC3C2)nc2[nH]ccc12` (configuration not stated), 72.2%. With `Fc1ccc(N2CCOC3(COCCN(c4ncccn4)C3)C2)cc1` (configuration not stated) the figure was 61.1%. The value for `CCc1[nH]c2c(CNc3cncc(C(=O)N(C)C)n3)cc(F)cc2c1C` was 47.2%. `CC(C)OC(=O)N1C[C@@H]2CC[C@H]1CN(C(=O)c1ccccn1)C2`: the INHIBITION worked out at -26.4%. Consider `CC(C)(C)NC(=O)NCc1cnn2ccccc12`, for which the INHIBITION was 35.2%. Turning to `CCc1nnc2n1CCN(C(=O)c1ccc3cc[nH]c3c1)C2`, the INHIBITION is recorded as -7.53%. On to `O=C(c1ncccn1)N1C[C@@H]2CN(Cc3cccnc3)CCO[C@@H]2C1`, for which the INHIBITION is reported as -1.26%.

Turning to `CNC(=O)c1cn[nH]c1C1CCCN1C(=O)c1ccccn1` (configuration not stated), the INHIBITION came out at -20.6%. The value for `Nc1nnc(CCCNC(=O)c2ccc(C3CCCNC3)cc2)s1` (configuration not stated) was 20.6%; that for `CCCSCC(=O)N1CCCC(c2nccn2Cc2ccncc2)C1` (configuration not stated) was 25%; that for `CN(Cc1cc(C(C)(C)C)n[nH]1)C(=O)c1cn2ccsc2n1` was -11.5%. With `Cc1ccc(-c2ccnc(N(C)CC3CCCN3C)n2)c(C)n1` (configuration not stated) the figure was 10.6%; with `CC(=O)N1CCCC2(CN(Cc3ccncc3)CCO2)C1` (configuration not stated), -7.59%; with `COCCN(C)c1ccc(NCc2ccsc2)nc1`, 80.8%. With `Cc1nn(C)c2nc(C3CC3)c(Cl)c(C(=O)O)c12` the figure was 23.4%; with `Cc1cc(N(C)C)nc(C2COCCN2Cc2cc(C)on2)n1` (configuration not stated), 44.8%.

Regarding `c1csc(N2CCCN(c3ncnc4sccc34)CC2)n1`, the INHIBITION came out at 66.8%. With `O=C(CC1CCCC1)NCCS(=O)(=O)N1CCN(c2ncccn2)CC1` the figure was -73.6%. On to `Cc1cccc(CN2CCO[C@H]3[C@H](Oc4ccccn4)CC[C@@H]32)n1`, for which the INHIBITION is on record as -49.6%. The value for `Cc1cc(C2CCCN2Cc2ccc(S(=O)(=O)N(C)C)o2)on1` (configuration not stated) was 5.9%; that for `CN(C)S(=O)(=O)CCNc1ncc2c(n1)CCN2c1ccccc1` was -26.9%. The value for `Cc1ccc(CN2CCOCS2(=O)=O)cc1F` was 38%; that for `Cc1nn(C(C)(C)C)c(=O)n1CC(=O)NC(C)(C)C` was -53.6%. The value for `NC(=O)C1CCN(C(=O)NCc2cccnc2OCC(F)(F)F)C1` (configuration not stated) was 56.4%; that for `CN(Cc1ccc(O)cc1)C(=O)NC1CCCN(c2ncccn2)C1` (configuration not stated) was 18.9665%; that for `CC(Cn1ccnc1)NC(=O)N1CCN(Cc2ccncc2)CC1` (configuration not stated) was 13.03%. For the compound `N#Cc1cccc(CN2CC[C@@H]3[C@@H]2CC(=O)N3CCN2CCCC2)c1`, the INHIBITION was 21.8%. Turning to `CC(C)N1CCC(CC(=O)N(C)C(C)c2cncs2)CC1` (configuration not stated), the INHIBITION is -3.58%. The value for `CC(C)C(=O)N1CCN(CCOc2cccc(C#N)c2)CC1` was 39.2%.

Consider `CC(CCc1ccccc1)N1CCC(C(=O)NCc2ccccc2)CC1` (configuration not stated), for which the INHIBITION was 46.7%. Consider `c1cnc(CC2COCCN(C3CCCCC3)C2)cn1` (configuration not stated), for which the INHIBITION amounted to 14%. For the compound `Cc1n[nH]c(C)c1C1COCCN1C(=O)Cc1ccccc1F` (configuration not stated), the INHIBITION was determined as 83.4%. The value for `COC(CNC(=O)NCc1c(C)cc(C)[nH]c1=O)c1ccccc1` (configuration not stated) was 36.1%. The value for `c1c(CN2CCOCC2)nc2n1CCN(C1CCOCC1)C2` was 27.5%. Consider `CC(C)n1c(=O)c2sccc2n(CC(=O)Nc2cccc(Cl)c2)c1=O`, for which the INHIBITION was 19.3%.

As to `Cc1nc(N2CCC(C)CC2)ncc1-c1cc(O)nc(N2CCCC2)n1`, the INHIBITION was 53.2%. The value for `CN1CCN(C(=O)c2ccc3c(c2)nc(N2CCOCC2)n3C)CC1=O` was -18.9%. With `CCOC(=O)[C@]12CCCN(Cc3ccco3)C[C@H]1CN(S(C)(=O)=O)C2` the figure was 6.67%. `Cc1cnn(C2CCCN(C(=O)Cc3cn4ccsc4n3)C2)c1` (configuration not stated): the INHIBITION is on record as -9%. As to `O=C(NC1CCCC1)[C@@H]1CN(Cc2nccs2)C[C@H]2OCC[C@H]21`, the INHIBITION amounted to 32.4%. With `CC(=O)N1C[C@H]2CC[C@@H](C1)N(S(=O)(=O)c1ccc(F)cc1Cl)C2` the figure was -10.2%; with `CCN1CCC(CC(=O)NC[C@H]2CCc3ccccc3O2)CC1`, 39.9%.
